Here are results for 9 molecules from publication PMC5540273 (PLoS ONE, 2017).

As a reminder, the Kd is the equilibrium constant for the complex coming apart. Higher therefore signals weaker binding.
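Also: kd values determined as follow-up on hits from a single-replicate KINOMEscan panel screen.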

The subject of one experiment is ICK.
As to `CS(=O)(=O)c1ccc(-c2nc3n(c2-c2ccncc2)CCC3)cc1` [SKF-105942], the Kd is above 10 µM.
Same read-out and setting: the figure for `O=C(Nc1n[nH]c2nc(-c3nccs3)c(Br)cc12)C1CCCC1` [SB-742609] is 0.22 µM; for `Cl.NC(=O)c1cccc(Nc2nccc(Nc3ccc(Oc4cccc(Cl)c4)c(Cl)c3)n2)c1` [GW659008] it is above 10 µM.
The molecule `Cc1cc(N2Cc3ccccc3C2)nc(Nc2ccc(S(=O)(=O)N3CCOCC3)cc2)n1.Cl` [GSK1669917] showed a Kd above 10 µM.

In another experiment the test system is IRAK3.
In turn, `CS(=O)(=O)c1ccc(-c2c(-c3ncn[nH]3)sc(N3CCOCC3)c2C#N)cc1` returned a Kd above 10 µM.
On the same count and under the same terms, then `CCn1c(-c2ccccn2)nc2cnccc21` [SB-736398], with 7.5 µM; and `Cc1ccc(NC(=O)Nc2cc(C(C)(C)C)nn2-c2ccccc2)cc1` [GSK1014915], with above 10 µM; and `Cc1ccc(NC(=O)Nc2cccc(C(F)(F)F)c2)cc1` [GSK955403], with above 10 µM.
`Cc1ccc(NC(=O)Nc2cccc(Cl)c2)cc1-c1ccc(C(=O)Nc2ccncc2)cc1` [GSK1398468] had a Kd above 10 µM.
